# GLP1R ag: activates the human GLP-1 receptor. 380,000 tested, 0.007% active. AID 624172. P43220. HEK293 GLP-1R CRE-luciferase, luminescence, 4-6 h; cells express a hypersensitive GLP-1R form. Potency, µM (top dose mostly 45.6 µM), for the others: top-dose activation, actives largely listed as activators; further: potency means the concentration at half of the fitted maximal effect; % of control where 0% means no effect
# Target sequence (P43220 whole entry, looked up): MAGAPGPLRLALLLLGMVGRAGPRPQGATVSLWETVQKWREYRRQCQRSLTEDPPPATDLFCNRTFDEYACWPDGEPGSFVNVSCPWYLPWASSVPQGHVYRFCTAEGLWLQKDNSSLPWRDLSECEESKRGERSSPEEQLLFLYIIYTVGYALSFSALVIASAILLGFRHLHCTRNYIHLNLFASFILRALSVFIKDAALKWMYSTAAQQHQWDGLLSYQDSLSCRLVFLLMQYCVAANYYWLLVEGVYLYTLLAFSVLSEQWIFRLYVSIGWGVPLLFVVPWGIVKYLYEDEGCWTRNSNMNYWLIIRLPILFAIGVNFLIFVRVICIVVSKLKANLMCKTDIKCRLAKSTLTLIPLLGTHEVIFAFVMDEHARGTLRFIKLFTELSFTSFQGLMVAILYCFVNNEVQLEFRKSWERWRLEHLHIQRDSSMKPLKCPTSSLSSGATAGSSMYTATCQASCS
# HEK293 tox: cytotoxicity counter-screen for GLP-1 receptor inverse agonists; 410,000 tested, 0.13% active; HEK293 cAMP-luciferase reporter cells, luminescence, 24 h; Potency, µM (series often up to 38.3 µM), for inactives: at the top dose activity change, negative = inhibition, hits mostly inhibitors;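 further: loss of luciferase light is scored as toxicity; potency means the concentration at half of the fitted maximal effect; on the % scale 0 is the no-effect control and ±100 the full control effect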
#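 Here, cytotoxicity is scored as loss of luminescence. The MLSMR collection was tested on cells seeded in medium containing 10% Nu serum, with a 24 hr compound exposure preceded by 12 hours of culture.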
# p53 reactivation: re-activators of mutant p53; H1299 p53-A138V BP100-luciferase reporter, luminescence, 24 h; Potency, µM (highest dose often 92.2 µM), inactives show at the top dose activity change, positive = activation, usual class: activators; 320,000 tested, 0.063% active; AID 504706; further: potency means the concentration at half of the fitted maximal effect; % of control where 0% means no effect; nearly all actives have a fitted effect of over 45% in size
#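 H1299 (p53-null), stable ts p53-A138V + BP100-Luc; 1000 cells/well, Opti-MEM/10% FBS; cpd 4 pt, 1:5; 24 h, 37 deg C, 5% CO2; detection reagent 10 min RT; luminescence.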
# ClpP mod: qHTS Assay for Activators of ClpP. ATP-dependent Clp protease proteolytic subunit (Bacillus subtilis (strain 168)), P80244. purified B. subtilis ClpP, FRET peptide cleavage, 20 min. Potency, µM (doses to about 57.5 µM), for the others: top-dose activity change, negative = active. 340,000 tested, 1.9% active. AID 651965, 2013; active means well fitted falling curve with a large enough effect; inconclusive means small, poorly fitted or top-dose-only effect; inactive means no such curve, though single readings can be large or run the other way; further: potency means the concentration at half of the fitted maximal effect; the source files actives as falling curves though it sought activators and does not explain the sign; nearly all actives have a fitted effect of over 65% in size
# Target sequence (P80244 whole entry, looked up): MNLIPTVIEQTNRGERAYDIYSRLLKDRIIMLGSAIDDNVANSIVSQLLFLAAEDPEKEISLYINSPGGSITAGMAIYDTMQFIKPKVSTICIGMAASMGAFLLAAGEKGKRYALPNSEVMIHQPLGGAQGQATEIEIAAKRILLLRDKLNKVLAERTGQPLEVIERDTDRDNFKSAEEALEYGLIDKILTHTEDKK
#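 ClpP 10 microg/mL final, pH 8 Tris/KCl buffer with BSA, glycerol, Tween-20; compound pinned in; FRET-FV substrate; RT 20 min; Ex320/Em430; ΔFRET vs ADEP 5.8 microM, DMSO, no enzyme.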
# GLP-1R inv ag: GLP-1 receptor (human) inverse agonism; Potency, µM (series often up to 38.3 µM), inactives show top-dose activity change, negative = inhibition, hits mostly inhibitors; AID 624417; P43220; HEK293 GLP-1R CRE-luciferase, luminescence, 24 h; GLP-1R form is constitutively active; 410,000 tested, 1.6% active; further: potency means the concentration at half of the fitted maximal effect; on the % scale 0 is the no-effect control and ±100 the full control effect; nearly all actives have a fitted effect of over 55% in size
#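 GLP-1R inverse agonism mode: basal reporter luminescence in engineered HEK293 cells measured after one day of compound exposure at 37 deg C, with a 12 min room-temperature detection step.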
# LDHA inh: inhibitors of human lactate dehydrogenase A; P00338; purified LDHA, NADH/diaphorase-resazurin fluorescence; stronger effect = lower value; activity change, % (values are at about 110 or 230 µM); 480,000 tested, 0.15% active; AID 1347041; in the data active means activity change below about -30%; inconclusive means mostly about -25% to -30%;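 further: plate controls were DMSO wells for no effect and wells without enzyme for full effect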
#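 Remaining NADH was detected by diaphorase (0.133 mg/mL) converting 37 µM resazurin to fluorescent resorufin, read at 0 and 20 minutes. The preceding 5-minute room-temperature reaction used 2 nM LDHA, 0.2 mM sodium pyruvate and 0.06 mM NADH at pH 7.4.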
# Starred values were filed as active, the others as inactive; ? = inconclusive; / = no result shown. Compounds with a hit are over-represented: about 2.9% of the library has one in this group of screens. Unless noted, the call rests on the fitted dose curve; in most records, active means well fitted curve in the direction sought with a large enough effect; inconclusive means small, poorly fitted or top-dose-only effect, or another doubt; inactive means no such curve, though single readings can be large; an effect the other way counts as inactive or inconclusive.
SMILES,GLP1R ag,HEK293 tox,p53 reactivation,ClpP mod,GLP-1R inv ag,LDHA inh
CCCCCc1ccc(S(=O)(=O)Nc2cc(C)ccn2)cc1,7%,13%,-1%,0%,87%,3
Cc1c(/C=N/NC(=O)CNc2ccccc2)c2ccccn2c1C(=O)c1ccc(Cl)cc1,-31%,-16%,-3%,-2%,5.6µM*,-3
Nc1ccc(Cl)cc1C(=O)c1ccc[nH]1,-4%,-11%,/,0%,?,-4
CCCCNC(=O)C1CCN(S(=O)(=O)c2ccc3c(c2)CC(C)N3C(=O)C2CC2)CC1 (centres undefined),-1%,-6%,/,0%,2%,1
C=CC[C@H](CC(=O)N(CCO)Cc1ccccc1)C(=O)N[C@H](C)COC(=O)[C@@H](CC=C)Cc1ccc(F)cc1,11%,3%,-3%,1%,11µM*,0
CC(C)C(NC(=O)C1CCCCC1)C(=O)NC1CCCC(C)C1C (centres undefined),8%,17%,-1%,-20%,-15%,-4
CN=C1c2cc3cc(OC)ccc3n2CCN1Cc1ccccc1,10%,-15%,1%,1%,5µM*,0
CCCNc1nc(N)nc(-c2cc(Cl)ccc2OC)n1,6%,-8%,-2%,-10%,11%,-3
CCOC(=O)C1CCN(C(=O)COC(=O)c2cc(-c3cccs3)nc3ccccc23)CC1,/,/,/,/,/,6
Cc1cc2ncn(-c3ncnc4sc(C)c(C)c34)c2cc1C,5%,-2%,-5%,-1%,7.1µM*,-1
COc1ccccc1N1CCN(C(=O)C(F)F)CC1,-11%,10%,11%,-1%,9%,0
OC(COCc1ccccc1)CN1CCc2ccccc2C1 (centres undefined),-17%,2%,4%,1%,-30%,1
CC(C)=CCC[C@H](C)C[C@@H]1Cc2[nH][nH]c(=O)c2[C@@H](c2ccc(F)cc2)O1,6%,-16%,/,2%,5.6µM*,-1
O=C(c1cc(-c2cccc(Br)c2)nc2ccccc12)N1CCCC1,22%,2%,-21%,-1%,10µM*,-5
Cn1c(SCCOc2cccc(Cl)c2)nnc1-c1ccncc1,1%,-7%,2%,2%,-17%,-3
CC1CCCN(S(=O)(=O)c2ccc3oc(=O)ccc3c2)C1 (centres undefined),6%,0%,1%,0%,26%,-3
CCOC(=O)c1ccc2nc(NC(=O)C(C)C)sc2c1,5%,-12%,?,-7%,?,-1
COCc1cc(C)nc2sc(C(=O)NN)c(-n3cccc3)c12,0%,20%,8%,/,13%,-8
CCN(CC(=O)Nc1c(F)cccc1F)C(=O)c1cn2ccccc2n1,-1%,2%,-5%,?,16%,-10
[Cl][In]([Cl])[Cl],10%,/,/,1%,/,-80*
CCOc1cc(S(=O)(=O)NCCc2ccccc2C)c(OCC)cc1-n1cnnn1,31%,5%,-7%,32µM*,6%,-1
CC(C)COC(=O)N1CCCC1C(=O)O (centres undefined),-6%,2%,?,0%,0%,-3
CCCCOc1ccc(Cn2c(=O)sc3ccccc32)cc1,/,26%,/,-1%,11µM*,10
Cc1cc(N)n2nc(C(F)(F)F)nc2n1,7%,?,1%,/,7%,3
COc1ccccc1CC(=O)NC1CC(C)(C)NC(C)(C)C1,0%,7%,?,28µM*,6%,-3
SMILES,GLP1R ag,HEK293 tox,p53 reactivation,ClpP mod,GLP-1R inv ag,LDHA inh
Cc1ccc(S(=O)(=O)Cc2ccc(Cl)cc2)cc1,/,/,/,/,/,-8
Cc1ccc(-c2nnc(-c3ccc4ccccc4c3)o2)cc1,4%,-3%,/,14µM*,50%,-8
O=C1C(C=NCCN2CCOCC2)=C(O)c2ccccc21,3%,0%,?,28µM*,-2%,1
C=CCC1(CC=C)CCCN1C(=O)c1cc(COc2cccc(C(F)(F)F)c2)on1,4%,-5%,7%,-3%,10µM*,3
OCCOCCNc1ncnc2c1cnn2-c1ccc(Cl)cc1,-2%,8%,-3%,32µM*,?,-7
O=C(c1ccc(Cl)c([N+](=O)[O-])c1)N1CCN(S(=O)(=O)c2ccc(Cl)cc2)CC1,-3%,-9%,?,1%,?,-1
COc1cccc(SCC(=O)N2CCN(c3ccccc3)CC2)c1,17%,-8%,-2%,/,-21%,-8
CC(C)n1c(NCc2cc(Cl)ccc2O)nc2ccccc21,16%,13%,11%,0%,10µM*,-1
COCCN(CCOC)C(=O)c1c[nH]c2ccc(S(=O)(=O)N(C)c3ccc(F)cc3)cc2c1=O,-7%,3%,-4%,32µM*,-8%,-4
FC(F)Oc1ccc(NC(=S)NC23CC4CC(CC(C4)C2)C3)cc1,6%,?,?,-2%,4.5µM*,-1
COc1cc(/C=C(\C#N)C(=O)Nc2ccccc2C(=O)O)cc(Cl)c1OC(C)C,/,/,/,/,/,11
CCC(=O)N1CCc2cc(Br)cc(S(=O)(=O)N3CCCC(C(=O)NC(C)(C)C)C3)c21 (centres undefined),14%,9%,-6%,/,0%,1
CCOc1ccc(C2=NC(c3ccc(OC)cc3)=Nc3ccc(Cl)cc3N2)cc1,/,1%,/,-2%,18%,-8
CCOc1ccccc1N(C)S(=O)(=O)c1ccc2[nH]cc(C(=O)N(CCOC)CCOC)c(=O)c2c1,7%,4%,1%,/,2%,-7
COc1ccc(N(Cc2ccccc2)S(=O)(=O)c2cccc(C(=O)NC3=NCCS3)c2)cc1,-3%,-28%,-3%,-2%,10µM*,-4
O=C(Cc1cccc2ccccc12)NNC(=O)Nc1cccc(Cl)c1,-11%,-15%,-4%,-11%,?,-20
O=C(NNc1cc(Cl)cc(Cl)c1)C1CCC1,9%,-19%,-1%,/,5.6µM*,-7
O=C(O)Cn1c(-c2cccs2)cc2cc(Cl)ccc21,/,-10%,/,5%,-17%,-7
Oc1ccccc1CNc1cnc2ccccc2c1,8%,-31%,?,28µM*,0%,6

# Bioassay records as filed in PubChem.
